From PubChem BioAssay AID493244 (The Scripps Research Institute Molecular Screening Center, 2011)
Screen size: about 340,000 compounds; about 390 (0.11%) were called active. For the sample, actives were picked, then their nearest neighbours and some compounds at random. A number with no mark means an inactive call.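 Rule for the calls: active = inhibition above the mean inhibition of all tested compounds plus 3 SD (cut at about 17% in these data); inactive = the rest.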

biological target: Troponin I, cardiac muscle (Homo sapiens) + Troponin T, cardiac muscle (Homo sapiens) + Troponin C, slow skeletal and cardiac muscles (Homo sapiens) (UniProt P19429+P45379+P63316); experiment: calcium desensitizers of cardiac thin filaments – biochemical, IANBD-TnC fluorescence, EC70 calcium, primary screen (AID 493244); details: IANBD-labeled cardiac RTF, Ca2+ fluorescence; at 7.15 µM; stronger effect = higher value;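 note: assay run at fixed EC70 calcium of 1.6 mM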

Question: For `COc1ccc2c(c1O)-c1cccc3c1[C@@H](C2)N(C)CC3`, which inhibition is on record?
Answer: 4.82%

Question: Which inhibition does the source give for `COC1=C[C@@H]2[C@@H]3Cc4ccc(OC)c(O)c4[C@]2(CCN3C)CC1=O` here?
Answer: 19.3% (active)

Question: With `Cc1ccc(-c2nc3ccccc3c(=O)n2-c2ccc(Br)cn2)cc1` as the compound, how does the inhibition read?
Answer: -6.33%

Question: For `COC(=O)C1=C(c2ccccc2)C[C@@H]2CC[C@H]1N2C(=O)N1CCCCC1`, which inhibition is on record?
Answer: 4.81%

Question: `COc1ccc2c(c1)[C@]13CCCCC1C(C2)N(C)CC3` (stereo not given in full) was tested. Which inhibition did it give?
Answer: -1.69%
